# Assay results as given in PubChem BioAssay AID588852 (The Scripps Research Institute Molecular Screening Center, 2011).
# The whole screen tested about 360,000 compounds, of which about 4,600 (1.3%) were called active.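 How the source made its calls: active means percent inhibition above its own plate's cutoff, namely the mean of that plate's compound wells plus 3 SD; inactive means the rest.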 Many of the other results were omitted from the sample, so actives are more common in it than they were.
# Molecular target: Muscarinic acetylcholine receptor M1 (Homo sapiens) (UniProt P11229)
# Sequence (P11229 whole entry, looked up): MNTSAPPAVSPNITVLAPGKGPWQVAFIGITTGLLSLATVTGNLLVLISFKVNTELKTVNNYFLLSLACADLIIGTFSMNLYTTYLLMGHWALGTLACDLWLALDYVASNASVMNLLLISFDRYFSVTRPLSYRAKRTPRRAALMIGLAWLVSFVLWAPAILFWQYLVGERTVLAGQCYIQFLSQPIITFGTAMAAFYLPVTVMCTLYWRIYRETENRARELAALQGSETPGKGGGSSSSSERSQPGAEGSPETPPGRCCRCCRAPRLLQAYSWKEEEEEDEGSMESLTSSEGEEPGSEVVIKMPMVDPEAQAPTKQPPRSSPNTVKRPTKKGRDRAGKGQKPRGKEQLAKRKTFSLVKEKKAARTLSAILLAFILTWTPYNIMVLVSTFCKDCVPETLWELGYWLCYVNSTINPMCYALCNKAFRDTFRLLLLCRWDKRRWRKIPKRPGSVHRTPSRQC
# Assay: human M1 muscarinic receptor antagonists, primary screen, CHO-K1 cells, Fluo-8 calcium fluorescence, 1536-well (AID 588852);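 further: peak over basal fluorescence ratio during 140 s after agonist addition; 0% = ACh EC80 plus DMSO and 100% = DMSO alone without agonist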
# Settings: CHO-K1 hM1, Fluo-8 calcium fluorescence, ACh EC80 antagonist; at 3 µM; active compounds read high
row,Structure (SMILES),inhibition
1,CC(=O)NC(CC(=O)Nc1cccc(S(=O)(=O)N2CCCC2)c1)c1ccccc1 (stereo not given),3.34% (inactive)
2,Nc1ncnc2c1ncn2[C@@H]1O[C@H](C(=O)N2CCCN(Cc3ccccc3F)CC2)[C@@H](O)[C@H]1O,-21.5% (inactive)
3,Cn1nccc1C(=O)NC1CCCc2c1cnn2-c1ccc(F)cc1F (stereo not given),31.6% (active)
4,COCCCNCCOCCOc1ccc(Cl)cc1Br,-3.69% (inactive)
5,COc1ccc(C2CC(c3cccs3)=NN2C(=O)CSc2nnc(N)s2)cc1OC (stereo not given),48.8% (active)
6,CCCOc1ccc(N2CC(C(=O)Nc3ccccn3)CC2=O)cc1 (stereo not given),-17.6% (inactive)
7,NS(=O)(=O)c1cccc(NC(=O)CC23CC4CC(CC(Br)(C4)C2)C3)c1,6.38% (inactive)
8,COc1ccccc1-c1cc2nc(NCc3cccc(Cl)c3)ccn2n1,-15.4% (inactive)
9,COc1cccc2c1OCC(CN1CCN(C3CCCCC3)C(CCO)C1)=C2 (stereo not given),28% (inactive)
10,COC(=O)c1ccc(CN2C(=O)C(Cc3ccccc3)ON=C2c2ncccc2C)o1 (stereo not given),0.28% (inactive)
11,O=C(CSc1nc(=O)n2ccccc2n1)Nc1ccc2c(c1)OCCO2,35.3% (active)
12,Cn1c(=O)n(C)c2cc(NS(=O)(=O)c3ccc(F)cc3)ccc21,4.92% (inactive)
13,CCOc1ccc2[nH]c(=S)sc2c1,-3.12% (inactive)
14,CSCCNCc1cn(-c2ccc(F)cc2F)nc1-c1ccccc1C,-13.6% (inactive)
15,CCN(CC)CCn1c2c(c(SCC(=O)Nc3nc4ccccc4s3)nc1=O)CCCC2,42.1% (active)
16,COc1ccccc1N1CCN(c2ncnc3sc(C)c(-c4ccccc4)c23)CC1,-8.38% (inactive)
17,O=C1CCc2cc(S(=O)(=O)N3CCC(C(=O)NCc4ccccc4Cl)CC3)ccc2N1,-13.3% (inactive)
18,CC(C)(C)CC(=O)Nc1nc(C(N)Cc2ccc(C(F)(F)F)cc2)cs1 (stereo not given),-6.85% (inactive)
19,CCCCCCC(O)(CCN1CCCCC1)c1ccccc1 (stereo not given),98.8% (active)
20,O=C1OC(Cc2ccccc2)C(c2ccccc2)C1=O (stereo not given),-4.64% (inactive)
21,CCC(=O)c1ccc(N2CCN(C(=O)c3cc([N+](=O)[O-])ccc3F)CC2)c(F)c1,11.9% (inactive)
22,CC(=O)Nc1cc(-c2ccccc2F)cn2c(-c3cccc(C(F)(F)F)c3)cnc12,-3.02% (inactive)
23,CCN1CN(Cc2ccccc2)CNC1=S,0.26% (inactive)
24,Cn1cccc1C(=O)NNC(=O)COc1ccc(Br)cc1,-13% (inactive)
25,COc1ccccc1CC(=O)Nc1ccc(S(=O)(=O)N2CCCC2)cc1,-9.64% (inactive)
